# Screening data deposited in PubChem BioAssay by National Center for Advancing Translational Sciences (NCATS).
# Hits are enriched below; roughly 15% of the tested compounds scored in any of these assays.
# DT40 TDP1 no CPT = qHTS for Inhibitors of human tyrosyl-DNA phosphodiesterase 1 (TDP1): qHTS in cells in absence of CPT; DT40 Tdp1-/- hTDP1 cells, no CPT, ATP luminescence, 48 h; Potency, µM (top dose mostly 46.2 µM), actives largely listed as inhibitors; 15% of 420,000 active; AID 686978, 2013; note: nearly all actives have a fitted effect of over 55% in size
#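 Stably hTDP1-transfected Tdp1-null chicken DT40 cells were treated with library compounds minus camptothecin and grown for at least 48 hr at 37 °C, after which cellular ATP was quantified by luminescence.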
# ELG1 repair inh = inhibitors of ELG1-dependent DNA repair in HEK293T cells; HEK293T ELG1-luciferase reporter, luminescence, 16 h; DNA damage induced by 5-fluorouridine; Potency, µM (highest dose often 46.1 µM), actives largely listed as inhibitors; 2.3% of 330,000 active; AID 504467; note: nearly all actives have a fitted effect of over 55% in size
#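 In this reporter screen, reduction of luminescence relative to DMSO vehicle indicated activity. Compounds and 5-fluorouridine were added together to 2,000 cells per well, incubated for 16 hr at 37 °C, then developed with ONE-Glo.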
# RORg inh = blocks mouse ROR gamma transcriptional activity. Drosophila S2 Gal4-RORgamma UAS-luciferase reporter, 20 h. AID 2551. 5.4% of 310,000 active. Potency, µM (doses to about 53.6 µM), actives largely listed as inhibitors. P51450; note: nearly all actives have a fitted effect of over 60% in size
# Target sequence (P51450 whole entry, looked up, the tested form may be a part): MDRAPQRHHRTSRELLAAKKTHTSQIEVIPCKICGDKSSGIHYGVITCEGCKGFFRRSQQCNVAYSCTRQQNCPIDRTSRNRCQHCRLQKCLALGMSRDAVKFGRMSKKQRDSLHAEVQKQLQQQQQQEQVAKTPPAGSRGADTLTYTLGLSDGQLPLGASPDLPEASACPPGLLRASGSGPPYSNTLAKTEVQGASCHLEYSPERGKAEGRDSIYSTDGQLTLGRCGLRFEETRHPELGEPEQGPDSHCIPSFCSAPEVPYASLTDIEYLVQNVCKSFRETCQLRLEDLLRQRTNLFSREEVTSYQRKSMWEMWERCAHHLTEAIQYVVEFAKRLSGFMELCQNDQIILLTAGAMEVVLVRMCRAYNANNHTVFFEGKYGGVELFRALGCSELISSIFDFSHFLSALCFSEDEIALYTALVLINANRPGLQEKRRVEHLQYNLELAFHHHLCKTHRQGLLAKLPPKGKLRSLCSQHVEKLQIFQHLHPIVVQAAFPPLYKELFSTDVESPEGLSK
#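 Stably transfected Drosophila Schneider cells are the test system, with ROR gamma fused to Gal4 and luciferase under UAS control; luminescence is read after 20 hr of 700 uM copper sulfate induction at ambient temperature.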
# 12-LOX inh = inhibitors of human 12S-lipoxygenase ALOX12; purified 12hLO, xylenol orange hydroperoxide absorbance; P18054; Potency, µM (highest dose often 108 µM), hits mostly inhibitors; 1.1% of 580,000 active
#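 Purified human 12hLO (150 nM final) in 25 mM Hepes, 0.01% Triton X-100, pH 7.0 was preincubated 15 min at room temperature with compound. Then 40 uM arachidonic acid was added, 30 min. Hydroperoxide was read by Fe-XO absorbance ratio 573/405 nm.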
# DT40 TDP1 CPT = DT40-hTDP1 cell growth loss with CPT; chicken DT40 Tdp1-/-;hTDP1 cells + 20 nM CPT, ATP luminescence, 48 h; Potency, µM (top dose mostly 46.2 µM), hits mostly inhibitors; 12% of 420,000 active; AID 686979; note: nearly all actives have a fitted effect of over 55% in size
#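 Chicken DT40 Tdp1-/- cells complemented with human TDP1, 400 cells/well, exposed to compounds plus 20 nM camptothecin for at least 48 h at 37 C; viability read as ATP content by CellTiter-Glo luminescence.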
# Gal4-VP16 FLuc = Gal4-VP16 reporter inhibition counter-screen | Drosophila S2 Gal4-VP16 UAS-luciferase, luminescence, 20 h | Potency, µM (titrated, usually from 53.6 µM), most hits filed as inhibitors | 3.5% of 310,000 active | AID 2546;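 note: Gal4-VP16 expression switched on by copper sulfate through the metallothionein promoter; nearly all actives have a fitted effect of over 50% in size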
# A number is an active result; 0 = inactive; ? = inconclusive; - = no result shown; [ ] = remark or other dose. Calls come from the whole dose curve; as a rule, active = well fitted curve in the direction sought with a large enough effect; inconclusive = small, poorly fitted or top-dose-only effect, or another doubt; inactive = no such curve, though single readings can be large; an effect the other way counts as inactive or inconclusive.
SMILES,DT40 TDP1 no CPT,ELG1 repair inh,RORg inh,12-LOX inh,DT40 TDP1 CPT,Gal4-VP16 FLuc
Cc1ccc(C2=Nc3ccccc3N(CC(=O)NCc3ccccc3Cl)C(=O)C2)cc1C,21µM,-,-,0,?,-
CCN(CC)C(=O)c1cccc(-c2csc(C(C)(O)c3ccc(OC)cc3)n2)c1 (configuration not stated),4.61µM,-,-,0,5.8µM,-
COc1ccccc1C1C=C(c2ccc(C)cc2)Nc2nnnn21 (configuration not stated),20.6µM,?,0,0,18.4µM,0
COc1ccc(NC(=O)c2ccc3c(c2)N(C)C2CCCCN2C3=O)cc1F (configuration not stated),-,-,-,0,-,-
N#Cc1ccc(C(=O)N2CCC(n3cc(-c4nc(C5CC5)no4)nn3)C2)cc1 (configuration not stated),-,-,-,0,-,-
COc1ccc(-c2cc3nc(C)c(C)c(N4CCN(C(=O)c5ccoc5)CC4)n3n2)cc1,18µM,-,-,?,?,-
COc1ccc(-c2csc(NC(=O)CSCC(=O)Nc3cc(C)on3)n2)c(OC)c1,?,0,-,0,29.1µM,-
COc1ccccc1CCNC(=O)C1CC(=O)N(c2n[nH]c3cccc(F)c23)C1 (configuration not stated),-,-,-,0,-,-
O=C(CNCc1ccc(Cl)cc1)N1CCc2ccccc2C1,0,?,0,32µM,0,0
COCCn1c(COc2ccc(C)cc2)nc2ccccc21,?,?,11µM,0,?,0
O=c1oc2ccccc2cc1-c1csc(Nc2nc3ccc(F)cc3s2)n1,-,?,?,-,-,0
Cc1oc(-c2ccc(Cl)cc2)nc1CS(=O)CC(=O)NCc1ccccc1 (configuration not stated),0,0,0,0,0,0
O=C(NCC1CCN(Cc2ccc(F)cc2)CC1)c1cc2ccc3cccnc3c2[nH]1,21µM,-,-,0,16µM,-
Cn1cc(C(=O)NC2(C)CCS(=O)(=O)C2)c2ccccc21 (configuration not stated),-,-,-,13µM,-,-
C/C(=N\NC(=O)C(=O)Nc1ccc(C)cc1)c1ccncc1,9.2µM,0,0,0,?,0
COc1ccc(C)cc1NC(=O)CN1C(=O)c2cccc3cccc1c23,0,0,0,0,0,0
CC(=O)CCc1oc2ccc(C)cc2c1-c1ccc(C)o1,15µM,0,0,?,12µM,0
O=C(NCCC(=O)N1CCN(c2ccccn2)CC1)c1ccc([N+](=O)[O-])cc1,0,0,-,0,0,-
CC(C)CCN1C(=O)c2ccc(-c3nc4ccccc4o3)cc2C1=O,-,-,-,0,-,-
COc1cccc(C2=NS(=O)(=O)N(C)C(C(=O)NCC(C)C)=C2)c1,-,-,-,0,-,-
Cc1ccc(CN2CCSc3ccc(C(=O)NC4CCN(Cc5ccccc5)CC4)cc32)cc1,8.2µM,0,?,0,7.31µM,0
COCC(=O)N[C@@H]1CN(Cc2ccccc2C)C[C@H]1CO,-,-,-,0,-,-
Cc1ccc(C(=O)N(CCC2=CCCCC2)c2c(N)n(Cc3ccccc3)c(=O)[nH]c2=O)o1,?,9.2µM,-,0,0,-
O=C(Cc1c[nH]c2ccccc12)N1CCN(S(=O)(=O)c2cccc(F)c2)CC1,-,-,-,0,-,-
O=C(COc1ccccc1)Nc1ccc(S(=O)(=O)NCc2ccco2)cc1,?,0,0,0,?,0
SMILES,DT40 TDP1 no CPT,ELG1 repair inh,RORg inh,12-LOX inh,DT40 TDP1 CPT,Gal4-VP16 FLuc
CSC1=C(C#N)C(c2ccccc2Cl)C2=C(N1)c1ccccc1C2=O (configuration not stated),18µM,0,0,0,23µM,0
CCC[C@@H]1C[C@@]1(CCC)[C@@H](NP(=O)(c1ccccc1)c1ccccc1)c1ccc(C(=O)OC)cc1,16.4µM,0,?,0,?,?
O=C(C[C@H]1C[C@H](C(=O)N2CCOCC2)[C@@]2(CCC3CCCC3)c3[nH]c4cc(-c5ccco5)ccc4c3CCN2C1=O)NCc1ccco1,16µM,?,-,?,?,-
Cc1ccc(Cn2nc(C)c(NC(=O)CSc3nc4c(c(C(F)(F)F)n3)CCc3ccccc3-4)c2C)cc1,?,0,0,0,?,0
CC(C)(C)C1CCc2nc(NC(=O)Cc3ccccc3)sc2C1 (configuration not stated),?,-,-,0,?,-
O=[N+]([O-])c1ccc(/C=C/c2ccncc2)cc1,13µM,?,0,0,?,0
O=C(/C=C/c1ccc(Cl)cc1)Nc1nccs1,?,?,8.91µM,0,0,0
O=C(Nc1ccc(S(=O)(=O)NCc2ccco2)cc1)c1ccc2ccccc2n1,21µM,?,0,?,?,0
COc1ccc(F)cc1CSc1nnnn1-c1ccc(O)cc1,?,0,0,?,0,0
Cc1[nH]nc2c1C(C1CC=CCC1)C(C#N)=C(N)O2 (configuration not stated),?,0,6.31µM,?,20.6µM,11.2µM
CCc1nnc(NC(=O)c2cc3c(s2)CCCCC3)s1,?,-,-,0,?,-
OC(C1=CC(=Cc2ccncc2)c2ccccc21)c1ccncc1 (configuration not stated),16µM,-,-,?,?,-
COc1ccc(F)cc1S(=O)(=O)N1CCCC(Cn2c(C3CC3)nc3cccnc32)C1 (configuration not stated),-,-,-,0,-,-
Cc1csc(NC(=O)c2nc3c(o2)CCN(CC2CCCC2)CC3)n1,-,-,-,0,-,-
CCN(CC)S(=O)(=O)c1ccc(C(=O)Nc2ccc(Cc3ccncc3)cc2)cc1,15µM,?,5.6µM,0,16µM,3.5µM
COc1ccccc1N1CCN(C(=O)c2cnn(C(C)(C)C)c2C2CCN(C(=O)OC(C)(C)C)CC2)CC1,0,-,-,0,16.4µM,-
O=C(c1cccnc1)N1N=C(C2CC2)CC1(O)C(F)(F)F (configuration not stated),?,0,?,0,0,0[10 µM]
CCOC(=O)c1cc(C#N)c(NCc2ccccc2)nc1C,0,0,0,0,0,0
